Rows were chosen to be rich in hits. Some 2.4% of all compounds tested hit in one or more screens of this group.
Epigenetic reg – derepresses silenced GFP reporter in murine cells | murine LDR cells, GFP reporter derepression, 30 h | Potency, µM (doses to about 53.9 µM), inactives show top-dose GFP activation, most hits filed as activators | 280,000 compounds, 0.2% hits; note: % of control where 0% means no effect; nearly all actives have a fitted effect of over 60% in size
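Murine LDR cells bearing a silenced CMV-driven GFP reporter were exposed to compound for 30 h at 37 C. After PBS washes, GFP-positive cells (20-120 um objects) counted by laser-scanning microplate cytometry.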
Nrf2 ARE act – activates Nrf2 signaling | AREc32 ARE-luciferase reporter (MCF7-derived line), luminescence, 24 h | Potency, µM (top dose mostly 46.1 µM), for the others: at the top dose activation, usual class: activators | 410,000 compounds, 0.31% hits | AID 624171; note: % of control where 0% means no effect; nearly all actives have a fitted effect of over 65% in size
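Each well held 1000 AREc32 cells, which were incubated with compound for 24 hr at 37 deg C after overnight attachment, and ARE reporter activity was quantified by firefly luciferase luminescence.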
PINK1 expr mod – modulators of PINK1 expression. PINK1 immunofluorescence, high-content cytometry, 24 h. Potency, µM (titrated, usually from 76.6 µM), without a hit: at the top dose activation (PINK1 increase), actives largely listed as activators. 410,000 compounds, 0.2% hits; active = well fitted activation curve with a large enough effect; inconclusive = small, poorly fitted or top-dose-only effect; cell line not stated here; note: % of control where 0% means no effect; nearly all actives have a fitted effect of over 65% in size
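Stable cell line treated 24 h with compounds at 5 concentrations (CCCP controls), then fixed and immunostained for PINK1 plus nuclear and cell stains; PINK1 immunofluorescence quantified by laser-scanning microplate cytometry.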
Nrf2 block – blocks Nrf2 signaling; 360,000 compounds, 2.1% hits; A549 ARE-Fluc reporter, luciferase luminescence, 18-24 h; Potency, µM (series often up to 46 µM), without a hit: at the highest dose activity change, negative = inhibition, hits mostly inhibitors; AID 504444; note: % is set by controls: 0 for no effect and ±100 for the full control effect; nearly all actives have a fitted effect of over 60% in size
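Nrf2 function is reported as luminescence of an ARE-controlled luciferase in A549 cells. Compounds were tested at several concentrations, and a CellTiter-Fluor read on the same wells flagged cytotoxicity.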
A549 tox-1 – kills or reduces viability of A549 cells in Nrf2 counter-screen; A549 ARE-Fluc cells, CellTiter-Fluor viability, 18-24 h; Potency, µM (titrated, usually from 46 µM), inactives show top-dose activity change, negative = cytotoxicity, hits mostly inhibitors; 390,000 compounds, 0.16% hits; note: % is set by controls: 0 for no effect and ±100 for the full control effect
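A549 ARE_Fluc cells in 5% FBS OPTI-MEM were exposed to compounds in concentration-response for 18-24 h at 37 deg C. Viability was read by CellTiter-Fluor fluorescence (Ex 405/Em 525) after 30 min, before the luciferase read.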
FLuc enzyme inh – counter-screen for Nrf2 inhibitors: firefly luciferase enzyme inhibition | 1,400 compounds, 4% hits | Potency, µM (series often up to 57.5 µM), inactives show at the top dose activity change, negative = inhibition, hits mostly inhibitors | AID 720522 | purified firefly luciferase, luminescence inhibition | shares compounds with Nrf2 block; note: % is set by controls: 0 for no effect and ±100 for the full control effect; nearly all actives have a fitted effect of over 65% in size
Target sequence (P08659 whole entry, looked up): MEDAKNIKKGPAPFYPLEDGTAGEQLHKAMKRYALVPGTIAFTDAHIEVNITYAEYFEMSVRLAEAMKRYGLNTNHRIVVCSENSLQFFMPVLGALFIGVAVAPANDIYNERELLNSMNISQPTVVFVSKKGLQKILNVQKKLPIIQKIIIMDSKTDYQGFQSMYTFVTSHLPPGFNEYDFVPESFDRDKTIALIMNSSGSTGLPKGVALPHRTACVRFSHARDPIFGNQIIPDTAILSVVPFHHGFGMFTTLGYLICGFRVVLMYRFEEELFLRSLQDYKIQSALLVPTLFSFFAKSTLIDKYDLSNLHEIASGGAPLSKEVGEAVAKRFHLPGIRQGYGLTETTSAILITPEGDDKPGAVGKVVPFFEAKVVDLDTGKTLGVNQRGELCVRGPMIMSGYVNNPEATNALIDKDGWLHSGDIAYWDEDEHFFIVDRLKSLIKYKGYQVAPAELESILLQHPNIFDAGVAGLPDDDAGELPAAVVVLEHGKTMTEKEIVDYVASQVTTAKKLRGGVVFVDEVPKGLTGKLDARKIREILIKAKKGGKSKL
A549 tox-2 – counter-screen for Nrf2 inhibitors: cytotoxicity in A549 ARE cells; shares compounds with Nrf2 block; A549 ARE-Fluc cells, cytotoxicity counterscreen; Potency, µM (doses to about 46.1 µM), without a hit: top-dose activity change, negative = cytotoxicity, actives largely listed as inhibitors; 1,400 compounds, 2% hits;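 note: cells exposed to compounds for 18 to 24 hours; % is set by controls: 0 for no effect and ±100 for the full control effect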
Nrf2 ARE inh – confirmation of Nrf2 inhibitors in A549 ARE reporter cells. AID 720524. A549 ARE-firefly luciferase reporter, luminescence. Potency, µM (highest dose often 46.1 µM), without a hit: at the highest dose activity change, negative = inhibition, hits mostly inhibitors. 1,400 compounds, 74% hits. shares compounds with Nrf2 block; note: % is set by controls: 0 for no effect and ±100 for the full control effect; nearly all actives have a fitted effect of over 65% in size
The depositor's hits bear a star; ? = inconclusive; nt = no result given; [ ] = dose if it differs, or a comment. Unless noted, calls come from the whole dose curve; as a rule, active = well fitted curve in the direction sought with a large enough effect; inconclusive = small, poorly fitted or top-dose-only effect, or another doubt; inactive = no such curve, though single readings can be large; an effect the other way counts as inactive or inconclusive. Potency is the fitted concentration of half-maximal effect.

SMILES	Epigenetic reg	Nrf2 ARE act	PINK1 expr mod	Nrf2 block	A549 tox-1	FLuc enzyme inh	A549 tox-2	Nrf2 ARE inh
Cc1ccc(SCc2nc(-c3ccc(C(=O)Nc4cc(C)ccc4C)cc3)oc2C)cc1	-3%	1%	1%	5.8µM*	-3%	-2%	-6%	7.3µM*
COc1ccc(O[C@H]2C=C[C@@H](c3ccccc3)O[C@@H]2CON=C(C)C)cc1	0%[10.1 µM]	nt	nt	nt	nt	nt	nt	nt
Cc1cccc(NS(=O)(=O)c2ccc3c(c2)CCN3C(=O)CCC(=O)O)c1	nt	0%	5%	1%	5%	nt	nt	nt
NC(=O)c1ccc(NC(=O)C#Cc2ccccc2)cc1	nt	?	-1%	4.6µM*	-18%	?	?	5.8µM*
C=CCOc1ccc(CNc2ccc(NC(=O)CCC)cc2)cc1OCC	1%	0%	0%	-15%	-10%	nt	nt	nt
COc1cccc(CN(C)C(=O)CNC(=O)c2ccc(-c3ccccc3)cc2)c1OC	nt	0%	0%	4.6µM*	-21%	-24%	-11%	nt
CC(C)COc1ccc(C(=O)N2CCCCC2CCN2CCOCC2)cc1 (configuration not stated)	-1%	-1%	0%	4%	-2%	nt	nt	nt
O=C(Nc1ccc(S(=O)(=O)N2CCCC2)cc1)c1ccc(CN2CCc3ccccc3C2)cc1	-1%	5%	2%	1.5µM*	-7%	0%	-16%	1.6µM*
CC1=CC(=O)N(c2ccc(C)cc2)C1c1ccc(Cl)cc1 (configuration not stated)	-1%	0%	3%	7%	16%	nt	nt	nt
Cn1c(=O)c2c(nc(NCCc3ccccc3)n2CC(=O)NCCc2ccccc2)n(C)c1=O	0%	0%	1%	-2%	0%	nt	nt	nt
O=C(Nn1c(C2CCCCC2)nc2ccccc2c1=O)c1ccc(Cl)c([N+](=O)[O-])c1	-2%	?	-1%	7%	-1%	nt	nt	nt
N=c1c2c(n(Cc3ccccc3)c3c1CCC3)CCC2	-2%	-1%	0%	1.5µM*	?	-1%	-4%	?
COc1cc(O)c(C(CCN2CCCC(C)C2)c2ccc3c(c2)OCO3)c(OC)c1 (configuration not stated)	2%	5%	0%	6%	-8%	nt	nt	nt
O=C(CSc1nc(C2CC2)nc2ccccc12)N1CCCCC1	nt	6%	-2%	?	2%	nt	nt	nt
COc1ccc(-c2nc(CSCC(=O)N3CCN(c4ccccc4F)CC3)c(C)o2)cc1	0%	-1%	0%	5.8µM*	?	-22%	-16%	9.2µM*
Cc1ccc2oc(=O)c(/C=C(\O)CC(C)C)nc2c1	-2%	?	-1%	-10%	-8%	nt	nt	nt
CN(C)c1ccc(/C=C/c2cccc3cc4ccccc4nc23)cc1	nt	nt	-1%	nt	nt	19µM*	?	1.6µM*
CC(C)c1ccc(-n2c(-c3ccccc3)c[n+]3c2CCc2ccccc2-3)cc1	-3%	24%	?	2.1µM*	10µM*	2%	?	2.6µM*
CN(C(=O)c1cccc(NC(=O)Cc2cccc([N+](=O)[O-])c2)c1)C1CCC1	nt	5%	0%	?	0%	nt	nt	nt
CC(=O)OCC(=O)[C@@]1(O)CC[C@H]2[C@@H]3CCC4=CC(=O)C=C[C@]4(C)[C@@]3(Cl)[C@@H](Cl)C[C@@]21C	0%	-1%	1%	8.2µM*	?	2%	-6%	1.3µM*
COc1ccc(CCN(C)C(=O)c2cccc(S(=O)(=O)N3CCN(c4ccc(F)cc4)CC3)c2)cc1OC	nt	4%	3%	7.3µM*	-11%	-1%	-9%	5.2µM*
Cc1ccc(S(=O)(=O)N2CCN(c3ncnc4sccc34)CC2)cc1	nt	1%	0%	7.3µM*	-8%	-2%	4%	8.2µM*
CN(N=O)c1ccc(/C=C/c2ccccc2)cc1	nt	nt	-1%	nt	nt	nt	nt	nt
CCCCCn1c2c(c(=N)c3ccccc31)CCC2	-1%	0%	4%	2.6µM*	-5%	2%	-10%	4.1µM*
CCCCNC(=O)c1sc2ncnc(NCC3CCCO3)c2c1C (configuration not stated)	nt	nt	0%	nt	nt	nt	nt	nt
SMILES	Epigenetic reg	Nrf2 ARE act	PINK1 expr mod	Nrf2 block	A549 tox-1	FLuc enzyme inh	A549 tox-2	Nrf2 ARE inh
C=CC(=O)Nc1ccc(Nc2nc(NC3CCC(N(C)C)CC3)nc3c2ncn3C(C)C)cc1 (configuration not stated)	nt	-3%	-1%	2.6µM*	18µM*	5%	8.2µM*	2.6µM*
COCCNC(=S)N/N=C(\C)c1ccc(O)cc1	0%	0%	1%	8%	-8%	nt	nt	nt
COc1ccc(CC(=O)Nc2ccncc2Cl)cc1	nt	-1%	1%	5.2µM*	-1%	2%	7%	?
C/C(CS(=O)(=O)c1ccccc1)=N\O	-1%[10.1 µM]	0%	0%	-13%	0%	nt	nt	nt
O=C(/C=C/c1ccc(S(=O)(=O)N2CCOCC2)cc1)N1CCN(c2ccccc2)CC1	3%	-1%	0%	5.8µM*	1%	1%	0%	?
CCN(CC)S(=O)(=O)c1ccc2oc(C(=O)NCc3ccc(F)cc3)c(C)c2c1	-1%	3%	2%	6.5µM*	-16%	-2%	-6%	23µM*
CC(=O)OCC(=O)[C@@]1(O)CC[C@H]2[C@@H]3CCC4=CC(=O)C=C[C@]4(C)[C@H]3[C@@H](O)C[C@@]21C	-5%	0%	3%	0.052µM*	-8%	0%	-6%	0.041µM*
Fc1ccc(-c2cc(C(F)(F)F)nc(NCc3ccccc3)n2)cc1	-1%	0%	10%	8%[9.27 µM]	?	nt	nt	nt
COc1ccccc1-n1cc(CN2CCC3(CCC(CNC(=O)c4ccccc4)O3)CC2)cn1 (configuration not stated)	nt	nt	1%	nt	nt	nt	nt	nt
CCOc1ccc(-n2c(-c3ccc(OC)cc3)c[n+]3c2CCCCC3)cc1	0%	4%	16µM*	2.6µM*	?	2%	-19%	3.7µM*
COc1ccc(-c2csc3ncnc(Nc4ccccc4)c23)cc1	10%	0%	1%	nt	1%	nt	nt	nt
Clc1ccc(-n2c(Cc3ccccc3)nnc2SCc2nc(-c3cccs3)no2)cc1	2%	0%	0%	?	?	nt	nt	nt

High-throughput results as filed in PubChem BioAssay.
